Experimental data reported in PubChem BioAssay AID758 (NMMLSC, 2007).
Hit rate of the full screen: of about 190,000 compounds, about 110 (0.058%) were called active. Another 2% or so got no clear call; they are omitted.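 The calls were made as follows: active = fluorescent GTP binding to Rab7 beads changed by at least 20 points from the 100% baseline, either direction, mostly lower; inconclusive = compound itself probably fluorescent, or too few beads counted; inactive = the rest.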 For the sample, actives were picked, then their nearest neighbours and some compounds at random.

tested on: Rab7 GTPase wild type (dog), Bodipy-FL-GTP binding; test: modulators of GTP binding to Rab7, primary screen, biochemical, wildtype, multiplex bead flow cytometry (AID 758); details: GST-Rab7 beads, fluorescent GTP binding, at 10 µM, actives lie on both sides;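 also: median green fluorescence of bound Bodipy-FL-GTP per Rab7 bead population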

Compound	GTP binding activity (percent of control)
CCOc1ccc(C2SCC(=O)Nc3c2c(C)nn3C2CCOC(C)(C)C2)cc1 (stereo not given)	79% (active)
CCCC(C)n1[nH]c(=O)c2c1NC(=O)CSC2c1ccc(OC)c(OC)c1 (stereo not given)	100% (inactive)
O=C(Cc1ccccc1)N1CCN(C2CCCCCC2)CC1	98% (inactive)
CN(C)CCCN=Cc1c(O)n(Cc2ccco2)c(=O)[nH]c1=O	104% (inactive)
COP(=O)(OC)C(NC(=O)c1ccc(C)cc1)C(Cl)(Cl)Cl (stereo not given)	99% (inactive)
